Measured values reported in PubChem BioAssay AID1159580 (chemical genetic matrix, 2015).
Several values for one entry are separate records, joined by “and”; a condition that tells them apart may be missing. Identical values can stand only once. In all, about 5,500 compounds went through this assay and about 2,000 (36%) were called active. Another 18% or so got no clear call; they are omitted. No stated cut-off is given here; in the data, active means normalized growth mostly below about 0.91 (no sharp cut-off); inconclusive means no clear call, values can overlap the other calls; inactive means mostly above about 0.92. This is one part of the list.

Assay: chemical genetic growth profiling, strain panel (AID 1159580);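 further: tested at 20 µM; growth read once vehicle control cultures reached saturation at 30 °C; 1 = growth at the plate median or of vehicle wells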
Conditions: S. cerevisiae deletion strains, growth OD

Measured: normalized growth

NCC(O)(CS(=O)(=O)O)c1ccc(Cl)cc1 (configuration not stated)
inactive: locus YAL040C, strain CLN3, stronger effect = lower value 1.07 | locus YCL061C, strain MRC1 (second series), stronger effect = lower value 0.995 | locus YDR150W, strain NUM1, stronger effect = lower value 1.02 | locus YER002W, strain NOP16, stronger effect = lower value 1.02 | locus YGR078C, strain PAC10, stronger effect = lower value 0.99 | locus YMR263W, strain SAP30, stronger effect = lower value 1 | locus YNL153C, strain GIM3, stronger effect = lower value 1 | locus YNL175C, strain NOP13, stronger effect = lower value 0.979 | locus YNL197C, strain WHI3, stronger effect = lower value 0.98 | locus YNL224C, strain SQS1, stronger effect = lower value 1.01 | locus YOR083W, strain WHI5 (second series), stronger effect = lower value 1 | locus YPL241C, strain CIN2, stronger effect = lower value 1

COc1ccc([C@@H]2CC(=O)c3c(O)cc(O[C@@H]4O[C@H](CO[C@H]5O[C@@H](C)[C@H](O)[C@@H](O)[C@H]5O)[C@@H](O)[C@H](O)[C@H]4O)cc3O2)cc1O
inactive: locus YAL013W, strain DEP1, stronger effect = lower value 0.995 | locus YAL021C, strain ccr4, stronger effect = lower value 1.01 | locus YAL026C, strain drs2, stronger effect = lower value 0.98 | locus YAL030W, strain snc1, stronger effect = lower value 0.993 | locus YBL061C, strain skt5, stronger effect = lower value 0.969 | locus YBR009C, strain hhf1, stronger effect = lower value 0.937 | locus YBR021W, strain FUR4, stronger effect = lower value 0.988 | locus YBR023C, strain chs3, stronger effect = lower value 0.993 | locus YBR171W, strain sec66, stronger effect = lower value 0.976 | locus YBR229C, strain ROT2, stronger effect = lower value 0.993 | locus YBR231C, strain swc5, stronger effect = lower value 0.987 | locus YBR279W, strain paf1, stronger effect = lower value 0.986 | locus YCL011C, strain gbp2, stronger effect = lower value 0.975 | locus YCL016C, strain dcc1, stronger effect = lower value 0.995 | locus YCL029C, strain bik1, stronger effect = lower value 0.971 | locus YCL061C, strain MRC1, stronger effect = lower value 0.977 | locus YCL069W, strain vba3, stronger effect = lower value 0.988 | locus YCR088W, strain abp1, stronger effect = lower value 0.989 | locus YDL005C, strain med2, stronger effect = lower value 0.98 | locus YDL035C, strain GPR1, stronger effect = lower value 0.991 | locus YDL040C, strain nat1, stronger effect = lower value 0.993 | locus YDL074C, strain BRE1, stronger effect = lower value 0.984 | locus YDL101C, strain DUN1, stronger effect = lower value 0.994 | locus YDL185W, strain tfp1, stronger effect = lower value 0.98 | locus YDL192W, strain arf1, stronger effect = lower value 0.993 | locus YDR001C, strain nth1, stronger effect = lower value 0.99 | locus YDR069C, strain doa4, stronger effect = lower value 0.985 | locus YDR101C, strain arx1, stronger effect = lower value 0.968 | locus YDR137W, strain rgp1, stronger effect = lower value 1.04 | locus YDR159W, strain sac3, stronger effect = lower value 0.977 | locus YDR162C, strain NBP2, stronger effect = lower value 1.01 | locus YDR195W, strain ref2 0.932 | locus YDR297W, strain sur2, stronger effect = lower value 0.98 | locus YDR318W, strain mcm21, stronger effect = lower value 0.994 | locus YDR334W, strain swr1, stronger effect = lower value 0.998 | locus YDR335W, strain msn5, stronger effect = lower value 0.982 | locus YDR388W, stronger effect = lower value 0.977 | locus YDR392W, strain spt3, stronger effect = lower value 0.907 | locus YDR502C, strain sam2, stronger effect = lower value 0.981 | locus YEL003W, strain gim4, stronger effect = lower value 0.982 | locus YEL037C, strain rad23, stronger effect = lower value 0.991 | locus YEL061C, strain CIN8 (second series), stronger effect = lower value 0.981 | locus YEL061C, strain CIN8, stronger effect = lower value 1 | locus YER015W, strain faa2, stronger effect = lower value 0.979 | locus YER016W, strain bim1, stronger effect = lower value 0.995 | locus YER110C, stronger effect = lower value 0.973 | locus YER111C, strain swi4, stronger effect = lower value 0.97 | locus YER155C, strain BEM2 (second series), stronger effect = lower value 0.987 | locus YER155C, strain BEM2, stronger effect = lower value 0.988 | locus YER167W, strain BCK2, stronger effect = lower value 0.991 | locus YFR010W, strain ubp6, stronger effect = lower value 0.976 | locus YGL078C, strain dbp3, stronger effect = lower value 0.967 | locus YGL086W, strain mad1, stronger effect = lower value 0.979 | locus YGL167C, strain pmr1, stronger effect = lower value 0.965 | locus YGL173C, strain kem1, stronger effect = lower value 0.968 | locus YGL227W, strain vid30, stronger effect = lower value 0.973 | locus YGL240W, strain doc1, stronger effect = lower value 0.98 | locus YGL248W, strain PDE1, stronger effect = lower value 1 | locus YGL253W, strain hxk2, stronger effect = lower value 0.999 | locus YGR135W, strain pre9, stronger effect = lower value 0.998 | locus YGR229C, strain SMI1, stronger effect = lower value 1 | locus YGR252W, strain gcn5, stronger effect = lower value 1.06 | locus YHR013C, strain ard1, stronger effect = lower value 0.922 | locus YHR027C, strain rpn1, stronger effect = lower value 0.99 | locus YHR030C, strain SLT2, stronger effect = lower value 0.997 and 1.05 | locus YHR079C, strain IRE1 (second series), stronger effect = lower value 0.983 | locus YHR079C, strain IRE1, stronger effect = lower value 1.03 | locus YHR094C, strain hxt1, stronger effect = lower value 0.975 | locus YHR129C, strain ARP1, stronger effect = lower value 1 | locus YHR142W, strain chs7, stronger effect = lower value 1.01 | locus YHR200W, strain rpn10, stronger effect = lower value 1 | locus YIL066C, strain RNR3, stronger effect = lower value 1 | locus YIL073C, strain SPO22, stronger effect = lower value 1 | locus YIL125W, strain kgd1, stronger effect = lower value 0.978 | locus YIR030C, strain dcg1, stronger effect = lower value 0.976 | locus YJL092W, strain hpr5, stronger effect = lower value 0.986 | locus YJL095W, strain BCK1 (second series), stronger effect = lower value 0.993 | locus YJL095W, strain BCK1, stronger effect = lower value 1.05 and 1.02 | locus YJL115W, strain asf1, stronger effect = lower value 0.993 | locus YJL129C, strain trk1, stronger effect = lower value 1.01 | locus YJL134W, strain LCB3, stronger effect = lower value 0.994 | locus YJL154C, strain vps35, stronger effect = lower value 0.998 | locus YJL164C, strain tpk1, stronger effect = lower value 1.01 | locus YJL166W, strain qcr8, stronger effect = lower value 0.992 | locus YJL168C, strain set2, stronger effect = lower value 0.984 | locus YJL187C, strain SWE1 (second series), stronger effect = lower value 1.02 | locus YJL187C, strain SWE1, stronger effect = lower value 0.991 | locus YJR043C, strain POL32, stronger effect = lower value 1.01 | locus YJR066W, strain TOR1, stronger effect = lower value 0.987 | locus YJR075W, strain HOC1, stronger effect = lower value 1 | locus YKL009W, strain mrt4, stronger effect = lower value 1.01 | locus YKL068W, stronger effect = lower value 0.984 | locus YKL085W, strain MDH1 (second series), stronger effect = lower value 0.996 | locus YKL085W, strain MDH1, stronger effect = lower value 0.996 | locus YKL160W, strain elf1, stronger effect = lower value 1.02 | locus YKL190W, strain CNB1, stronger effect = lower value 1.01 | locus YKR001C, strain vps1, stronger effect = lower value 0.948 | locus YKR026C, strain gcn3, stronger effect = lower value 0.979 | locus YKR091W, strain srl3, stronger effect = lower value 0.981 | locus YLL001W, strain dnm1, stronger effect = lower value 1.01 | locus YLL026W, stronger effect = lower value 0.999 | locus YLL041C, strain sdh2, stronger effect = lower value 0.999 | locus YLR027C, strain aat2, stronger effect = lower value 0.998 | locus YLR039C, strain RIC1, stronger effect = lower value 1.04 | locus YLR058C, strain SHM2, stronger effect = lower value 1 | locus YLR102C, strain apc9, stronger effect = lower value 0.977 | locus YLR113W, strain HOG1, stronger effect = lower value 1.05 | locus YLR221C, strain rsa3, stronger effect = lower value 0.999 | locus YLR258W, strain gsy2, stronger effect = lower value 0.988 | locus YLR262C, strain YPT6 (second series), stronger effect = lower value 1 | locus YLR262C, strain YPT6, stronger effect = lower value 1.02 | locus YLR268W, strain sec22, stronger effect = lower value 0.959 | locus YLR320W, strain mms22, stronger effect = lower value 0.97 | locus YLR330W, strain CHS5, stronger effect = lower value 0.996 | locus YLR342W, strain FKS1 (second series), stronger effect = lower value 1.03 | locus YLR342W, strain FKS1, stronger effect = lower value 0.954 | locus YLR357W, strain rsc2, stronger effect = lower value 0.97 | locus YLR370C, strain arc18, stronger effect = lower value 0.991 | locus YLR371W, strain rom2, stronger effect = lower value 0.971 | locus YLR384C, strain iki3, stronger effect = lower value 0.976 | locus YLR418C, strain cdc73, stronger effect = lower value 1 | locus YML016C, strain PPZ1, stronger effect = lower value 0.995 | locus YML032C, strain rad52, stronger effect = lower value 1 | locus YML120C, strain ndi1, stronger effect = lower value 1.01 | locus YML124C, strain tub3, stronger effect = lower value 0.986 | locus YMR058W, strain fet3, stronger effect = lower value 0.985 | locus YMR078C, strain ctf18, stronger effect = lower value 0.969 | locus YMR125W, strain sto1, stronger effect = lower value 0.972 | locus YMR129W, stronger effect = lower value 0.989 | locus YMR205C, strain PFK2, stronger effect = lower value 0.936 | locus YMR223W, strain ubp8, stronger effect = lower value 0.992 | locus YMR231W, strain pep5, stronger effect = lower value 0.969 | locus YMR307W, strain GAS1, stronger effect = lower value 1.06 | locus YNL067W, strain RPL9B, stronger effect = lower value 1.01 | locus YNL071W, strain lat1, stronger effect = lower value 0.984 | locus YNL183C, strain NPR1, stronger effect = lower value 0.996 | locus YNL209W, strain ssb2, stronger effect = lower value 0.978 | locus YNL233W, strain BNI4, stronger effect = lower value 1 | locus YNL248C, strain rpa49, stronger effect = lower value 1.04 | locus YNL250W, strain rad50, stronger effect = lower value 0.978 | locus YNL271C, strain bni1, stronger effect = lower value 1 | locus YNL298W, strain CLA4, stronger effect = lower value 0.972 | locus YNL307C, strain MCK1, stronger effect = lower value 0.97 | locus YNL322C, strain KRE1 (second series), stronger effect = lower value 0.987 | locus YNL322C, strain KRE1, stronger effect = lower value 1 | locus YNR049C, strain mso1, stronger effect = lower value 0.993 | locus YNR052C, strain pop2, stronger effect = lower value 0.986 | locus YOL006C, strain TOP1, stronger effect = lower value 0.962 | locus YOL012C, strain htz1 1.06 | locus YOL147C, strain pex11, stronger effect = lower value 0.983 | locus YOR001W, strain rrp6, stronger effect = lower value 1.03 | locus YOR061W, strain CKA2, stronger effect = lower value 0.977 | locus YOR069W, strain VPS5, stronger effect = lower value 0.992 | locus YOR070C, strain gyp1, stronger effect = lower value 1.01 | locus YOR080W, strain dia2, stronger effect = lower value 0.974 | locus YOR083W, strain WHI5, stronger effect = lower value 1.02 | locus YOR106W, strain vam3, stronger effect = lower value 1.02 | locus YOR136W, strain idh2, stronger effect = lower value 0.981 | locus YOR144C, strain elg1, stronger effect = lower value 0.987 | locus YOR184W, strain ser1, stronger effect = lower value 0.994 | locus YOR231W, strain MKK1, stronger effect = lower value 1.06 | locus YOR265W, strain rbl2, stronger effect = lower value 1 | locus YOR270C, strain vph1, stronger effect = lower value 0.989 | locus YOR290C, strain snf2, stronger effect = lower value 0.922 | locus YOR316C, strain cot1, stronger effect = lower value 0.994 | locus YPL051W, strain arl3, stronger effect = lower value 1.03 | locus YPL078C, strain atp4, stronger effect = lower value 1.01 | locus YPL106C, strain sse1, stronger effect = lower value 0.976 | locus YPL240C, strain hsp82, stronger effect = lower value 0.966 | locus YPL256C, strain CLN2, stronger effect = lower value 1.04 | locus YPR119W, strain clb2, stronger effect = lower value 0.98 | locus YPR141C, strain kar3, stronger effect = lower value 0.98 | locus YPR163C, strain tif3, stronger effect = lower value 0.984 | locus YPR167C, strain met16, stronger effect = lower value 0.972 | strain wtn01, stronger effect = lower value 0.971
